# What was measured:
# Assay in all cases: DAPPL (digital affinity profiling via proximity ligation, sequencing); 10 mM Tris-HCl pH 7.5, 50 mM NaCl, 1 mM DTT, 4% glycerol, room temperature, 30 min; GST-TFs on glutathione beads, 16-mer random dsDNA library, 0.1% formaldehyde crosslink after washing; high values mean tight binding
# FLI1 = biological target: T1, FLI1 (Homo sapiens, UniProt Q01543 1-452); details: protein: recombinant; tags: N-terminal GST; dsDNA, one strand shown
# T1 sequence: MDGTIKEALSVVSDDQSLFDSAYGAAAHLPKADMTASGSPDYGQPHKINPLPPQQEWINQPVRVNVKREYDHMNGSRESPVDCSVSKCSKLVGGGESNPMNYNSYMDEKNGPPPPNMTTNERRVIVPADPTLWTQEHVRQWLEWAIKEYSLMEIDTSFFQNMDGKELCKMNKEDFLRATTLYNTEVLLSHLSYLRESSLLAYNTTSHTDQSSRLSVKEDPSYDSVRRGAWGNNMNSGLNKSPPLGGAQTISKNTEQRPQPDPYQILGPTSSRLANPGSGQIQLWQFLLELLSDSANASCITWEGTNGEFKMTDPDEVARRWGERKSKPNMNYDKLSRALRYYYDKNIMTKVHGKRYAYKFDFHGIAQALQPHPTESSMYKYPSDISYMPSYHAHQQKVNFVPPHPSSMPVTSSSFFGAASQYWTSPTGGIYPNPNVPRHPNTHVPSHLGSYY
# Procedure, shortened: (§1)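 Pools of DNA-barcoded human transcription factors, expressed in yeast as GST fusions on glutathione beads and combined with a tag-only sample, were incubated with 200 nmole of a 16-mer random double-stranded DNA library. Incubation took 30 min at room temperature in Tris/NaCl/DTT/glycerol buffer and was followed by washing, 0.1% formaldehyde crosslinking, proximity ligation (BsaI/T4 ligase, 1 h, 37 °C), PCR amplification and sequencing on an Illumina NextSeq500. Binding signal is the ratio of a hexamer's read frequency for a factor to its frequency for the tag-only sample.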
# ELK1 = biological target: T2, ELK1 (Homo sapiens, UniProt P19419 1-428); details: protein: recombinant; tags: N-terminal GST; dsDNA, one strand shown
# T2 sequence: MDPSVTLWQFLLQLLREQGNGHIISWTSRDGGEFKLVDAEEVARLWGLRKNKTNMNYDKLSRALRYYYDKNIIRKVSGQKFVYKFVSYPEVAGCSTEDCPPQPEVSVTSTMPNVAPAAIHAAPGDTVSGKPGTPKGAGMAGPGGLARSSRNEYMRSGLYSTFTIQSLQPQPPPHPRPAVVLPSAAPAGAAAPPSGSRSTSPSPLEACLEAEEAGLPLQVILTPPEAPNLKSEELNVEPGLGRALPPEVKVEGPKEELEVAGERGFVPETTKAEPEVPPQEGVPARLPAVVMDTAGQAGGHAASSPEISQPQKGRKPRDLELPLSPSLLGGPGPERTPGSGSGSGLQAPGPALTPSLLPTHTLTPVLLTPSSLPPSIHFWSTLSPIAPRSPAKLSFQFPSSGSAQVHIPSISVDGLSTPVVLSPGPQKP
# Procedure, shortened: as §1
# GABPA = biological target: T3, GABPA (Homo sapiens, UniProt Q06546 1-454); details: protein: recombinant; tags: N-terminal GST; dsDNA, one strand shown
# T3 sequence: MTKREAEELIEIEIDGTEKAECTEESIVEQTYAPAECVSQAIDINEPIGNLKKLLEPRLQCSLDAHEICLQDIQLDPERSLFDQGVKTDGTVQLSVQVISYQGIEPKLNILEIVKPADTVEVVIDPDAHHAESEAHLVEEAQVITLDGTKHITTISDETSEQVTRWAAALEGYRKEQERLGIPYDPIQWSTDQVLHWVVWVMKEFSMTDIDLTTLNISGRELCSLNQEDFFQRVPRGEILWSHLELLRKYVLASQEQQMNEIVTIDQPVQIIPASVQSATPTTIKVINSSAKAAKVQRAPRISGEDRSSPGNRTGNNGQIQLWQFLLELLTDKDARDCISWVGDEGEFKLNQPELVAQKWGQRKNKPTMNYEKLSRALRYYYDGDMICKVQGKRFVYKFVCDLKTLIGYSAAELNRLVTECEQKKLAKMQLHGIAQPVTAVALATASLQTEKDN
# Procedure, shortened: as §1
# ERG = biological target: T4, ERG (Homo sapiens, UniProt P11308 1-479); details: protein: recombinant; tags: N-terminal GST; dsDNA, one strand shown
# T4 sequence: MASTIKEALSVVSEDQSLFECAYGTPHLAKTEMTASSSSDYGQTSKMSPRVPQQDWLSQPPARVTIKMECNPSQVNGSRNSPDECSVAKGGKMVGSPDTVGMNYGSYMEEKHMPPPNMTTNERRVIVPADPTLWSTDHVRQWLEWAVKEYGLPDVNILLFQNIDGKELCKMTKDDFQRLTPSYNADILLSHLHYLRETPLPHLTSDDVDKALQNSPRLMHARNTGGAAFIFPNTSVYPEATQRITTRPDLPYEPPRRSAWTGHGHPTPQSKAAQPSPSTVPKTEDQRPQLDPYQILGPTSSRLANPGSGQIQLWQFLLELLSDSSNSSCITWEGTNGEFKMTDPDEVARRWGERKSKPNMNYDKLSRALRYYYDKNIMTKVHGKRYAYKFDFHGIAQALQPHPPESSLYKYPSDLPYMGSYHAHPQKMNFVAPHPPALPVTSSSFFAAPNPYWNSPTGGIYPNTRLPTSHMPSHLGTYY
# Procedure, shortened: as §1
# ELF1 = ELF1 (Homo sapiens, UniProt P32519 1-619); details: protein: recombinant; tags: N-terminal GST; dsDNA, one strand shown
# Chain of ELF1 (P32519 whole entry): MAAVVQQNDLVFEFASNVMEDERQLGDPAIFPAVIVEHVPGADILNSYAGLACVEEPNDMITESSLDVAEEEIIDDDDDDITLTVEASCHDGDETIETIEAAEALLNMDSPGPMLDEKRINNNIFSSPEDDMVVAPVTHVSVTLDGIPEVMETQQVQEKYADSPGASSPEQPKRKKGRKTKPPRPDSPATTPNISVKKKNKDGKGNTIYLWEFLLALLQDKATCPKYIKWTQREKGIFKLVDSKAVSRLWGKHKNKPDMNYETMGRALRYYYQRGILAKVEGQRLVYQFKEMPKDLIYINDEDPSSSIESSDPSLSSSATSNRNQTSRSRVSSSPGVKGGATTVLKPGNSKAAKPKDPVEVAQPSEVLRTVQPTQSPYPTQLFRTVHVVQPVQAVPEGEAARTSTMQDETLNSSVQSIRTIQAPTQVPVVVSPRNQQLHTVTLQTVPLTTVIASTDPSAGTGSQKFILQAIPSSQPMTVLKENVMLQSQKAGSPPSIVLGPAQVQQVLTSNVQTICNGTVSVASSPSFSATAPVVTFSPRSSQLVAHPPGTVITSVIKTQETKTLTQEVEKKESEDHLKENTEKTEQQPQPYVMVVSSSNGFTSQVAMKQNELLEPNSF
# Procedure, shortened: as §1
# EHF = biological target: T5, EHF (Homo sapiens, UniProt Q9NZC4 1-300); details: protein: recombinant; tags: N-terminal GST; dsDNA, one strand shown
# T5 sequence: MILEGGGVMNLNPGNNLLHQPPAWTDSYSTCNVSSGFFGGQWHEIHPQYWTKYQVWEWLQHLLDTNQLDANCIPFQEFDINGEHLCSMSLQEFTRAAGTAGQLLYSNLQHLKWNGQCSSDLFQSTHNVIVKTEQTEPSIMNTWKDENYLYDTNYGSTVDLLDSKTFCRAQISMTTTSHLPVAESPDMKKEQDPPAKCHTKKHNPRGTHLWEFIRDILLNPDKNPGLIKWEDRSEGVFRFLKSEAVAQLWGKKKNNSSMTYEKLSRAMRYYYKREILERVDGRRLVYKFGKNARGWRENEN
# Procedure, shortened: as §1
# SPI1 = SPI1 (Homo sapiens, UniProt P17947 1-270); details: protein: recombinant; tags: N-terminal GST; dsDNA, one strand shown
# Procedure, shortened: as §1
# SPIB = SPIB (Homo sapiens, UniProt Q01892 1-262); details: protein: recombinant; tags: N-terminal GST; dsDNA, one strand shown
# Chain of SPIB (Q01892 whole entry): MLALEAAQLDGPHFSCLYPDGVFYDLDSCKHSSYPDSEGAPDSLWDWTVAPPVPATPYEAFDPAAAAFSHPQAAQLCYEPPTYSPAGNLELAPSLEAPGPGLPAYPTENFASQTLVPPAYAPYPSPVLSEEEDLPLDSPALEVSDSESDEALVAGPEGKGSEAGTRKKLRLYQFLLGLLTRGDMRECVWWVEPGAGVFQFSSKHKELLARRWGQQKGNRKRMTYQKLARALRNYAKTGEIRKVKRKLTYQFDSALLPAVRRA
# Procedure, shortened: as §1
# ELK3 = biological target: T6, ELK3 (Homo sapiens, UniProt P41970 1-407); details: protein: recombinant; tags: N-terminal GST; dsDNA, one strand shown
# T6 sequence: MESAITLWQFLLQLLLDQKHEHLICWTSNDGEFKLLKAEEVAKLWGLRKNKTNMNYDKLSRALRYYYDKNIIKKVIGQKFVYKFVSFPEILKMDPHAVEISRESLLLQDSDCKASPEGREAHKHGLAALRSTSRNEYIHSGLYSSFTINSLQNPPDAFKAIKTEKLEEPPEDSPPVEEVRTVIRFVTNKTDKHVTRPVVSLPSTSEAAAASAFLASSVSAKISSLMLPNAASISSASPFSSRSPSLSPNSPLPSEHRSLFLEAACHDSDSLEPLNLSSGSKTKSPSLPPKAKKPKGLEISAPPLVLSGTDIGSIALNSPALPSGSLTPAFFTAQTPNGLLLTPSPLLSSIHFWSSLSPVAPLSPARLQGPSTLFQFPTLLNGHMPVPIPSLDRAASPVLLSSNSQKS
# Procedure, shortened: as §1
# FEV = biological target: T7, FEV (Homo sapiens, UniProt Q99581 1-238); details: protein: recombinant; tags: N-terminal GST; dsDNA, one strand shown
# T7 sequence: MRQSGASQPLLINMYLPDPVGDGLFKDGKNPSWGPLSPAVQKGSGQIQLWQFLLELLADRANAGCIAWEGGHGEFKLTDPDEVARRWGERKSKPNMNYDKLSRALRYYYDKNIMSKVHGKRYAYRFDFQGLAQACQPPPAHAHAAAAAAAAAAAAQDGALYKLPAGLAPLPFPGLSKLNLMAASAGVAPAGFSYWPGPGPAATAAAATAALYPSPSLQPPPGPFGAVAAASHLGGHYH
# Procedure, shortened: as §1
# ETV5 = ETV5 (Homo sapiens, UniProt P41161 1-510); details: protein: recombinant; tags: N-terminal GST; dsDNA, one strand shown
# Chain of ETV5 (P41161 whole entry): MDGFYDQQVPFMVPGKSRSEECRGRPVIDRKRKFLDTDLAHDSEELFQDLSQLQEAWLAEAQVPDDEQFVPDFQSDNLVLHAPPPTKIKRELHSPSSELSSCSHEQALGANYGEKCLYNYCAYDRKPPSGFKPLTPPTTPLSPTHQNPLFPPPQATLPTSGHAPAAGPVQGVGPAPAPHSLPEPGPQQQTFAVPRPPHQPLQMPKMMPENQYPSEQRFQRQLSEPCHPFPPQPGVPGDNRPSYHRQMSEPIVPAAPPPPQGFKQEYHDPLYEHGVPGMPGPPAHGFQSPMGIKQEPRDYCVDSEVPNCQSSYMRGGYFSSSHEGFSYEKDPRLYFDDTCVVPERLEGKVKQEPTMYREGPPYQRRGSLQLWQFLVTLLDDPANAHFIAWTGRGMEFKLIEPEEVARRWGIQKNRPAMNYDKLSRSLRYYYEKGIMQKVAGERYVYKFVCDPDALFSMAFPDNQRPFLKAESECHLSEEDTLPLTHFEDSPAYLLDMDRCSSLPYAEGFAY
# Procedure, shortened: as §1
# HSF1 = HSF1 (Homo sapiens, UniProt Q00613 1-529); details: protein: recombinant; tags: N-terminal GST; chain copies: 3; dsDNA, one strand shown
# Chain of HSF1 (Q00613 whole entry): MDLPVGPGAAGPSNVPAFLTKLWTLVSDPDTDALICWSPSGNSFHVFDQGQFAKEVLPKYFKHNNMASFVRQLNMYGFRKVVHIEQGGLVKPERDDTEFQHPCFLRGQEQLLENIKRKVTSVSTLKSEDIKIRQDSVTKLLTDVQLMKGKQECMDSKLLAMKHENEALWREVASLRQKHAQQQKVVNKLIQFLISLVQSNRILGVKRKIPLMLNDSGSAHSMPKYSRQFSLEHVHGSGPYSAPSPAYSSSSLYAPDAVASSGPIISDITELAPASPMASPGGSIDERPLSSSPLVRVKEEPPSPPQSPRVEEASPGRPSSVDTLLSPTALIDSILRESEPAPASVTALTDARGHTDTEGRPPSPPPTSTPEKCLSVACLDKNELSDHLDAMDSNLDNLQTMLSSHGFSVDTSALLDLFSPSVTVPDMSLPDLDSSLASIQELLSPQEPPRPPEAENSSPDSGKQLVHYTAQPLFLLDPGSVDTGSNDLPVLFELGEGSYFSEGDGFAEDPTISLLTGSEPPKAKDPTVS
# Procedure, shortened: as §1
# SPIC = biological target: T8, SPIC (Homo sapiens, UniProt Q8N5J4 1-248); details: protein: recombinant; tags: N-terminal GST; dsDNA, one strand shown
# T8 sequence: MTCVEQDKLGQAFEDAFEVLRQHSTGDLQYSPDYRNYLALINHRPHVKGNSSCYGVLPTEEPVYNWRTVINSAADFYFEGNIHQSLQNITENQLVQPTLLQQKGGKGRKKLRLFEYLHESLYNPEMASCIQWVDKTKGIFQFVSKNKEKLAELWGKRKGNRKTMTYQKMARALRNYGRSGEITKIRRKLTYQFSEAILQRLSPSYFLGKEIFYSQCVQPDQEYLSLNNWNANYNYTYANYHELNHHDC
# Procedure, shortened: as §1
# ELF4 = ELF4 (Homo sapiens, UniProt Q99607 1-663); details: protein: recombinant; tags: N-terminal GST; dsDNA, one strand shown
# Chain of ELF4 (Q99607 whole entry): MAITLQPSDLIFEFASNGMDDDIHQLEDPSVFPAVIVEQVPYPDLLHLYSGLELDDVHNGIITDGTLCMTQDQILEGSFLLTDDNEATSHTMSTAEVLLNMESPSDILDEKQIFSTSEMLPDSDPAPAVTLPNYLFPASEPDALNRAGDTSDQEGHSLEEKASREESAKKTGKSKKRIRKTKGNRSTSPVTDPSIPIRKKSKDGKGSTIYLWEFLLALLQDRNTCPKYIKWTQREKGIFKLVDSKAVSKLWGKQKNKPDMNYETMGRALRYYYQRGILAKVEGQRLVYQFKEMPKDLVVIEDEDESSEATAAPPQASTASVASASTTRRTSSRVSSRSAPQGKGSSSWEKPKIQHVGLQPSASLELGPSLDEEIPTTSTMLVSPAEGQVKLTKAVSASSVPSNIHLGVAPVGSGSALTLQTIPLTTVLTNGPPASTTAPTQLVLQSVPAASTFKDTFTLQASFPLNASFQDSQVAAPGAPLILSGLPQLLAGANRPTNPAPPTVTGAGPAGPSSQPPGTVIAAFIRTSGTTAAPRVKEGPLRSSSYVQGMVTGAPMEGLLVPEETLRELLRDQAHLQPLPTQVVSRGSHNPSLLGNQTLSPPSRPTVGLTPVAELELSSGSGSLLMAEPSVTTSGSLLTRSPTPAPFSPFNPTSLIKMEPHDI
# Procedure, shortened: as §1
# ELK4 = biological target: T9, ELK4 (Homo sapiens, UniProt P28324-2 1-405); details: protein: recombinant; tags: N-terminal GST; dsDNA, one strand shown
# T9 sequence: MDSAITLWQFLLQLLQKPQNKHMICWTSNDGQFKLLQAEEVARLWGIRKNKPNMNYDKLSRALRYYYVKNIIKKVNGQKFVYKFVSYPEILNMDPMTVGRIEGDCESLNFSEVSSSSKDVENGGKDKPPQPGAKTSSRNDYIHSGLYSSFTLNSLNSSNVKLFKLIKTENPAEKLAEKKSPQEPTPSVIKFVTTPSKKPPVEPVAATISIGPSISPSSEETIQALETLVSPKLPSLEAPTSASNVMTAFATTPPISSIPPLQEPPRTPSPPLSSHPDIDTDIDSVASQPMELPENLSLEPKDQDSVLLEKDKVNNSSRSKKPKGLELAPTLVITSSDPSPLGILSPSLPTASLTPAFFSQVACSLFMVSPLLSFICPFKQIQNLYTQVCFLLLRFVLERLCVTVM
# Procedure, shortened: as §1
# ETV2 = biological target: T10, ETV2 (Homo sapiens, UniProt O00321 1-342); details: protein: recombinant; tags: N-terminal GST; dsDNA, one strand shown
# T10 sequence: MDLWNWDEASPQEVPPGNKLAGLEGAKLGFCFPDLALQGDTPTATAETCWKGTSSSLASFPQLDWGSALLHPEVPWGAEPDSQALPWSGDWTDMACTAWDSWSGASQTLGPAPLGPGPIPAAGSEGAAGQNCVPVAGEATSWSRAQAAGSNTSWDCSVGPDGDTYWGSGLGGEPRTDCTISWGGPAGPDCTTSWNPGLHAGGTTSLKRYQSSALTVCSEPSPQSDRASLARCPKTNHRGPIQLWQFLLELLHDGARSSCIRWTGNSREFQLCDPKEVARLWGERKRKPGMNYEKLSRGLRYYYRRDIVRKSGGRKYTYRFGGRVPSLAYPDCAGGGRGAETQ
# Procedure, shortened: as §1
# ELF3 = biological target: T11, ELF3 (Homo sapiens, UniProt P78545 1-371); details: protein: recombinant; tags: N-terminal GST; dsDNA, one strand shown
# T11 sequence: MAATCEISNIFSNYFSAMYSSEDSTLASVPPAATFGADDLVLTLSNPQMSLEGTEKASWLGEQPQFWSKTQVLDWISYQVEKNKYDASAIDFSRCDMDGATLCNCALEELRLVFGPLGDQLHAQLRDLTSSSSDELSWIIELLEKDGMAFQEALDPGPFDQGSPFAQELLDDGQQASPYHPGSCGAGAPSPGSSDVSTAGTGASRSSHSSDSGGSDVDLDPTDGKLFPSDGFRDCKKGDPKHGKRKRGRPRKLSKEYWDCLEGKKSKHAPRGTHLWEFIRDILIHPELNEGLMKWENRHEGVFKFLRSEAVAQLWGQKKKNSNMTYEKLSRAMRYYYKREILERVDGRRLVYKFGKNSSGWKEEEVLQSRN
# Procedure, shortened: as §1
# CRX = CRX (Homo sapiens, UniProt O43186 1-299); details: protein: recombinant; tags: N-terminal GST; dsDNA, one strand shown
# Chain of CRX (O43186 whole entry): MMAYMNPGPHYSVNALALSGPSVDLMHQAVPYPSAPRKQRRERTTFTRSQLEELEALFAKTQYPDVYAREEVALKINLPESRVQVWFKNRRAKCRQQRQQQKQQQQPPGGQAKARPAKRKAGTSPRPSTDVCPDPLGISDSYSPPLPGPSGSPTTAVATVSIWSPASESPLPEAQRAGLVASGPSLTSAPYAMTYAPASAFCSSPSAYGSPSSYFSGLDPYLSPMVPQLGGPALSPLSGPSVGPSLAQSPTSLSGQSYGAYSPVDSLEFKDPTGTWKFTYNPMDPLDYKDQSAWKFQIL
# Procedure, shortened: as §1
# ETV1 = ETV1 (Homo sapiens, UniProt P50549 1-477); details: protein: recombinant; tags: N-terminal GST; dsDNA, one strand shown
# Chain of ETV1 (P50549 whole entry): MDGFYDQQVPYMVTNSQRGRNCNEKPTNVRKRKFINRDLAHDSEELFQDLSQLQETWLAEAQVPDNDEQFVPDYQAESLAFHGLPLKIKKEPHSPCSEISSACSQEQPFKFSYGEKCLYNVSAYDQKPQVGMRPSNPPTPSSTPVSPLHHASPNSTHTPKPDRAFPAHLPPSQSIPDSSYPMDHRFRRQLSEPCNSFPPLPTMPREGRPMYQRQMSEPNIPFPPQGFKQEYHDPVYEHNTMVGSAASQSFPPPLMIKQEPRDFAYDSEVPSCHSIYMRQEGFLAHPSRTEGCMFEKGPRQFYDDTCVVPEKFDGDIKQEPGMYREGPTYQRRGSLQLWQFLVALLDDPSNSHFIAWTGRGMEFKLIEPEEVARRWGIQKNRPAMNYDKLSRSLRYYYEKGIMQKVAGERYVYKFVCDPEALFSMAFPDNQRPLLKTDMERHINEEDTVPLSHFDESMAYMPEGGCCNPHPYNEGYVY
# Procedure, shortened: as §1
sequence,measurement,setting,value
AATAGC,binding signal,FLI1,"1.17 fold enrichment (6-mer frequency, TF over GST control)"
same,binding signal,ELK1,"1.14 fold enrichment (6-mer frequency, TF over GST control)"
same,binding signal,GABPA,"1.17 fold enrichment (6-mer frequency, TF over GST control)"
same,binding signal,ERG,"1.12 fold enrichment (6-mer frequency, TF over GST control)"
same,binding signal,ELF1,"1.09 fold enrichment (6-mer frequency, TF over GST control)"
same,binding signal,EHF,"1.23 fold enrichment (6-mer frequency, TF over GST control)"
same,binding signal,SPI1,"1.15 fold enrichment (6-mer frequency, TF over GST control)"
same,binding signal,SPIB,"1.16 fold enrichment (6-mer frequency, TF over GST control)"
same,binding signal,ELK3,"1.1 fold enrichment (6-mer frequency, TF over GST control)"
same,binding signal,FEV,"1.18 fold enrichment (6-mer frequency, TF over GST control)"
same,binding signal,ETV5,"1.19 fold enrichment (6-mer frequency, TF over GST control)"
same,binding signal,HSF1,"1.07 fold enrichment (6-mer frequency, TF over GST control)"
same,binding signal,SPIC,"1.01 fold enrichment (6-mer frequency, TF over GST control)"
same,binding signal,ELF4,"1.15 fold enrichment (6-mer frequency, TF over GST control)"
same,binding signal,ELK4,"1.19 fold enrichment (6-mer frequency, TF over GST control)"
same,binding signal,ETV2,"1.17 fold enrichment (6-mer frequency, TF over GST control)"
same,binding signal,ELF3,"1.23 fold enrichment (6-mer frequency, TF over GST control)"
same,binding signal,CRX,"1.15 fold enrichment (6-mer frequency, TF over GST control)"
same,binding signal,ETV1,"1.13 fold enrichment (6-mer frequency, TF over GST control)"

# — article PMC7862700, “An all-to-all approach to the identification of sequence-specific readers for epigenetic DNA modifications on cytosine”
